Only a selection was taken, and hits are over-represented in it overall.
EphB4 ephrin blk = antagonists of human EphB4-ephrin-B2 interaction; 97,000 tested, 0.15% active; AID 720; EphB4 LBD / TNYL-RAW-Alexa532 peptide, fluorescence polarization; inhibition, % at 7 µM;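 active = inhibition above the screen-wide mean inhibition plus 3 SD, cut at about 15% in these data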;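 also: 0% = DMSO wells and 100% = excess unlabeled TNYL-RAW peptide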
hDAT+cocaine = human DAT dopamine uptake with cocaine, either direction | Q01959 | B-score at 10 µM | LLC-PK1 hDAT cells, [14C]-dopamine uptake with cocaine IC80; actives deviate in either direction | AID 449768 | 110,000 tested, 1.3% active;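 active = Z score or B-score, a plate-position-corrected score, falls beyond the plate's 99.7% confidence bounds, in either direction; inactive = both scores lie inside the 99.7% bounds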;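 also: scored against the spread of the other compound wells on the same plate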
D1 mod = D1 dopamine receptor (human) allosteric modulation; HEK293 D1, CRE-luciferase, dopamine EC30 potentiation; actives deviate in either direction; 58,000 tested, 5.9% active; B-score at 10 µM; P21728;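 active = luminescence count or its row- and column-corrected plate score outside the 99.7% band of the plate's sample wells, on either side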
D1 PAM confirm = D1 receptor (human) allosteric modulation, confirmed | shares compounds with D1 mod | HEK293 D1 CRE-luciferase, dopamine EC30 potentiation; active compounds read high | luminescence at 10 µM | 2,200 tested, 88% active;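 active = luminescence in either of two replicates above the same-plate mean plus 3 SD of the low-dose dopamine control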
D1 no dopamine = secondary test of D1 modulators: activity without dopamine; shares compounds with D1 mod; HEK293 D1 CRE-luciferase, luminescence, no dopamine; active compounds read high; luminescence at 10 µM; 1,900 tested, 0.8% active; in the data active = luminescence above about 3900
Isoprot counter = counter-screen for D1 modulators: isoproterenol response in HEK293 cells; shares compounds with D1 mod; HEK293 D1 CRE-luciferase, isoproterenol EC30 counter-screen; calls only at 10 µM; 2,200 tested, 63% active; AID 647;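 active = luminescence in either replicate above plate mean of wells with a partly effective reference agonist dose plus 3 SD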;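 also: isoproterenol raises cAMP through native beta-adrenoceptor Gs so signal bypasses D1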
* = called active by the depositor; i = inactive; · = no result given; + = active, no number.

SMILES | EphB4 ephrin blk | hDAT+cocaine | D1 mod | D1 PAM confirm | Isoprot counter | others
COC(=O)CCCCCN1C(=O)NC(C2CC2)C(C(=O)OCc2ccccc2)=C1C (stereo unspecified) | · | 0.25 | · | · | ·
Cc1cc(C)n(-c2nc3c(c(=O)[nH]c(=O)n3C)n2C)n1 | · | 0.26 | 1.8* | 5180 | i | D1 no dopamine=1016
CC(C)(C)C(=O)NCCc1nc(-c2ccccc2)no1 | · | 1.1 | · | · | ·
COc1ccc(-c2nc(CN3CCC(C(=O)N4CCc5ccccc54)CC3)c(C)o2)cc1OC | 1 | 1.1 | 2.8* | 6820* | + | D1 no dopamine=1624
CCOc1ccc(NC(=O)CSc2nnc(-c3ccccn3)n2N)cc1 | -4 | -0.28 | -0.8 | · | ·
COC(=O)c1ccc(Oc2cc(C)nc(SC)n2)cc1 | -10 | 0.46 | 5.3* | 15492* | + | D1 no dopamine=1728
Cc1ccc(CC(=O)N2CCN(c3ccccn3)CC2)cc1 | -2 | 0.17 | · | · | ·
O=c1c2ccccc2nc(-c2ccccc2)n1CCN1CCOCC1 | 2 | -1.5 | · | · | ·
N#CCSc1nnc(CNc2cccc(Cl)c2)o1 | 7 | -0.68 | 4* | 4760 | i
O=C(Cc1cccs1)N1CCC(c2nc3c(nnn3Cc3ccc(F)cc3)c(=O)[nH]2)CC1 | -5 | 1.8 | -0.11 | · | ·
COc1ccc(-n2c(SCC#N)nnc2-c2ccc(NS(=O)(=O)c3ccc(C)cc3)cc2)cc1 | · | 0.48 | 9.9* | 21068* | + | D1 no dopamine=1748
O=C1CSC(c2ccc(F)cc2)N1c1nnc(C23CC4CC(CC(C4)C2)C3)s1 (stereo unspecified) | -1 | -0.62 | · | · | ·
Cc1cc(C)nc(SCC(=O)N2CCCCC2)n1 | 4 | 0.79 | 2.9* | 5424* | i | D1 no dopamine=1632
Cn1ncc(Cl)c1C(=O)NC(=S)Nc1sc2c(c1C#N)CCCCC2 | -2 | -0.94 | · | · | ·
CCOC(=O)c1ccc(NC(=O)CSc2nc(C)cc(=O)[nH]2)cc1 | -1 | 0.4 | 0.53 | · | ·
OCC#CCSc1nnc(-c2ccc(Br)cc2)o1 | 6 | -1.3 | 0.44 | · | ·
Cc1ccc(-c2nc3ccccc3n2C)o1 | 0 | -0.55 | · | · | ·
COC(=O)/C(=C(/F)SCC(C)=O)C(F)(F)F | -4 | -0.55 | · | · | ·
CCc1ccc(C(=O)Nc2cc3c(cc2Cl)OCCCO3)cc1 | -5 | 0.25 | · | · | ·
CCCCCn1c(N(C)Cc2ccccc2)nc2c1c(=O)[nH]c(=O)n2C | 1 | 0.064 | 14* | 21892* | + | D1 no dopamine=1452
CCCn1c(SCC(=O)NCc2ccccc2)nnc1-c1ccncc1 | -1 | -0.56 | · | · | ·
CNc1nc(OCC(F)(F)F)nc(N2CCOCC2)n1 | -4 | -0.52 | · | · | ·
CCn1c(=O)c2cc(S(=O)(=O)NC3CCCCC3)ccc2n(CC)c1=O | -2 | -1.1 | 4.2* | 6924* | i | D1 no dopamine=1232
CCC1CCc2c(sc3ncnc(N4CCOCC4)c23)C1 (stereo unspecified) | 4 | 0.28 | 17* | 15132* | + | D1 no dopamine=1584
CSc1cccc(NC(=O)CN(Cc2ccc(Cl)cc2)S(C)(=O)=O)c1 | 3 | 0.23 | · | · | ·
COc1ccc(CCNC(=O)C2CC(=O)N(C3CCCCCCC3)C2)cc1OC (stereo unspecified) | -1 | 0.29 | · | · | ·
CCCCNC(=S)Nc1ccccc1F | -8 | -0.53 | · | · | ·
CCN(CC)CCP(=O)(c1ccccc1)c1ccccc1 | -2 | 0.043 | · | · | ·
COc1cccc(-c2nn3c(-c4ccccn4)nnc3s2)c1 | 3 | 0.043 | · | · | ·
Cc1nnc(NC(=O)Cn2cnc3c2c(=O)n(C)c(=O)n3C)s1 | -2 | -0.6 | · | · | ·

Bioassay records as filed in PubChem.
